# HEK cytotox – cytotoxic compounds in HEK 293 cells | Potency, µM (highest dose often 115 µM), for inactives: at the highest dose activity change, negative = cytotoxicity, hits mostly inhibitors | 94,000 compounds, 6.6% hits | HEK 293 viability, ATP luminescence (CellTiter-Glo), 48-72 h | AID 1345083; further: nearly all actives have a fitted effect of over 60% in size
#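 Cytotoxicity was scored by loss of ATP-coupled luminescence (CellTiter-Glo) in HEK 293 cells. Compound treatment ran 48 or 72 hr at 37 degree Celsius, 5% CO2, 95% humidity.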
# hNpr1 antagonist – antagonists of human natriuretic peptide receptor Npr1 | P16066 | HEK293 hNpr1 GloSensor cGMP, ANP-stimulated luminescence | Potency, µM (doses to about 46.3 µM), inactives show at the highest dose activity change, negative = inhibition, usual class: inhibitors | 76,000 compounds, 1.6% hits | AID 1347048; calls by dose curve; further: nearly all actives have a fitted effect of over 60% in size
#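 HEK293 cells stably expressing human Npr1 and cGMP GloSensor pGS-40F, loaded 2 h with 2% GloSensor reagent, given compound 30 min at room temperature. Luminescence read before and 20 min after 0.1 nM hNppA.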
# NIH3T3 tox – NIH 3T3 cell cytotoxicity; NIH 3T3 viability, CellTiter-Glo ATP luminescence, 48-72 h; Potency, µM (doses to about 96.7 µM), inactives show at the top dose activity change, negative = cytotoxicity, most hits filed as inhibitors; 94,000 compounds, 4.3% hits; further: nearly all actives have a fitted effect of over 55% in size
#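 Cytotoxicity was measured by CellTiter-Glo ATP luminescence after 48 or 72 h compound exposure at 37 °C. Mouse NIH 3T3 fibroblasts were seeded at 400 cells/well and dosed by 23 nL pin transfer.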
# GPT2 inhibitor – inhibitors of human GPT2 alanine aminotransferase; Recombinant GPT2, coupled pyruvate oxidase/HRP Amplex Red fluorescence; Potency, µM (doses to about 57.7 µM), without a hit: at the highest dose activity change, negative = inhibition, actives largely listed as inhibitors; 100,000 compounds, 0.25% hits; AID 1671188; further: nearly all actives have a fitted effect of over 60% in size
# Target sequence (Q8TD30 whole entry, looked up): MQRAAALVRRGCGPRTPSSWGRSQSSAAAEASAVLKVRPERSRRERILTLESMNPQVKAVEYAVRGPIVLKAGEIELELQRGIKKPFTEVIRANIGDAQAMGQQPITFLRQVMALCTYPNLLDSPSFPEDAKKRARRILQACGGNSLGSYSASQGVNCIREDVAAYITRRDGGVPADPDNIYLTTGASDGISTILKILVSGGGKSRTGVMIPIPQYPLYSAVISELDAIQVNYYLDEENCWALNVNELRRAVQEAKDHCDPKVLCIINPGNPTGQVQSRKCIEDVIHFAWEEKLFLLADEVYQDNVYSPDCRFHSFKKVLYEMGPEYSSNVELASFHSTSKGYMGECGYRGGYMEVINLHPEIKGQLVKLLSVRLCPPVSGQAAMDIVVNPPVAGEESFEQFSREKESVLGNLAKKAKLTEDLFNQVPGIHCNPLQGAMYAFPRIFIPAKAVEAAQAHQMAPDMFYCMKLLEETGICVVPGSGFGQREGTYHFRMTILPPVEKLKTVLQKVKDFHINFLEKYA
#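 Fluorescence read-out: pyruvate from GPT2 turnover coupled to pyruvate oxidase, HRP and Amplex Red (0.2mM ThPP, 0.2U/mL PO and HRP, 50uM Amplex final). Substrates 250uM a-KG, 2mM L-alanine; enzyme 10ng/uL; 30 min RT.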
# Luciferase inh – blocks purified firefly luciferase enzyme activity | P08659 | purified P. pyralis luciferase, luminescence, biochemical | Potency, µM (titrated, usually from 115 µM), actives largely listed as inhibitors | 76,000 compounds, 2.5% hits | AID 1347043; further: nearly all actives have a fitted effect of over 65% in size
#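 Luminescence read by CCD imaging after purified firefly luciferase (10nM final) was added to substrate buffer holding 10uM D-luciferin and 10uM ATP, pH 7.5, pre-dosed with compound.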
# An asterisk follows results filed as active; i = inactive; ? = inconclusive; · = no result given; [ ] = remark or other dose. Hits are enriched below; roughly 10% of the tested compounds scored in any of these assays. Unless noted, the call rests on the fitted dose curve; in most records, active means well fitted curve in the direction sought with a large enough effect; inconclusive means small, poorly fitted or top-dose-only effect, or another doubt; inactive means no such curve, though single readings can be large; an effect the other way counts as inactive or inconclusive. On the % scale 0 is the no-effect control and ±100 the full control effect; potency means the concentration at half of the fitted maximal effect.
SMILES,HEK cytotox,hNpr1 antagonist,NIH3T3 tox,GPT2 inhibitor,Luciferase inh
COc1ccc(-c2noc(-c3ncn4c3COC(c3ccc(F)cc3)C4)n2)c(OC)c1 (stereo not given),35µM*,2%,32µM*,4%,i
Cc1ccc(C(=O)Nc2cccc(-c3nnc4n3CCCC4)c2)cc1,0%,-5%,-10%,i,?
COc1ccc(-c2cc(N3CCCC(NC(=O)c4nccc5ccccc45)C3)n[nH]2)cc1 (stereo not given),?,-19%,?,?,?
Cn1ncc2c(N[C@@H](Cc3ccccc3)C(N)=O)nc(-c3ccncc3)nc21,32µM*,0%,?,?,i
COc1ccc(NC(=O)c2cn3cc(-c4cccc(OC)c4)sc3n2)cc1,?,·,?,i,·
Cc1cc(F)ccc1NC(=O)C1CN(S(=O)(=O)C2CC2)CC12CCCCC2 (stereo not given),-7%,2%,?,i,i
COc1ccc(NC(=O)C2(C)CCCc3cnc(Nc4cccnc4)nc32)cc1 (stereo not given),-20%[172 µM],3%[70.6 µM],35µM*,-9%[88.5 µM],i
CO[C@@H]1COCC[C@H]1NC(=O)CCc1ccc(-c2ccc(Cl)cc2)[nH]1,?,-16%,?,i,i
Clc1ccc(-c2cnc([C@@H]3COCCN3CC3CC3)[nH]2)s1,89µM*,-5%[70.6 µM],?,2%[88.5 µM],i
CC1=C[C@@H](CN2CCC[C@H]2CO)[C@H](C(C)C)C[C@H]1Cc1nnc(-c2ccc(N(C)C)cc2)o1,45µM*,1%,40µM*,1%,i
COCC1CCN(S(=O)(=O)N2CCCCC2CCc2ccccc2)CC1 (stereo not given),45µM*,-22%,?,-14%,i
C[S+](=O)([O-])N1CCCC(c2nn(-c3cccc(Cl)c3)c(=O)[nH]2)C1 (stereo not given),-12%,0%,?,i,i
O=S(=O)(NC[C@H]1Cn2c(-c3ccc(F)cc3)cnc2CO1)c1ccc(Cl)cc1,100µM*,?,?,-11%[88.5 µM],i
COc1ccccc1-c1cccc(C(=O)N2CCN([S+](=O)([O-])c3cccs3)CC2)c1,20µM*,·,?,i,·
CC(C)=CCc1c(O)cc2oc3cc(C)cc(O)c3c2c1C,·,·,·,-11%,·
O=C1NC2(CN(CC3CCCCC3)C2)Oc2ccccc21,?,11%[70.6 µM],?,-6%[88.5 µM],i
CC(=O)Nc1cccc(-c2ccnc(-c3nnc(C)n3CCN3CCOCC3)c2)c1,-12%[172 µM],-2%[70.6 µM],?,-20%[88.5 µM],i
NCCC(=O)NC1CCCc2c1cnn2-c1ccc(F)cc1F (stereo not given),-1%,0%,-11%,-3%[11.5 µM],i
CC1=C[C@@H](CO)[C@H](C(C)C)C[C@H]1Cc1nnc(-c2cccnc2)o1,?,-1%[70.6 µM],-29%[138 µM],-11%[88.5 µM],i
Cc1cc(-c2cc3c(cn2)N(C)CCN(C)C3)ccn1,?,1%[70.6 µM],?,1%[88.5 µM],i
COc1ccc(-c2nnc3ccc(N4CCCC4)nn23)nc1,-18%[172 µM],3%[70.6 µM],32µM*,4%[88.5 µM],i
Cc1nn(-c2ccccc2)c(C)c1[C@@H]1C=C[C@@H](NCc2ccc(F)cc2)C1,63µM*,-23%[70.6 µM],?,-5%[88.5 µM],?
Cc1cc(-c2cc3c(ccn3C(C)C)c(C(=O)NCc3c(C)cc(C)[nH]c3=O)n2)ccn1,45µM*,-8%[70.6 µM],45µM*,2%[88.5 µM],i
O=C(NC1CCN(c2ccc3nnc(-c4ccccc4)n3n2)C1)c1ccccc1Cl (stereo not given),35µM*,·,32µM*,·,·
Cc1cc(C)c(CNC(=O)c2nc(-c3ccc(CO)cc3)cc3c2ccn3C(C)C)c(=O)[nH]1,79µM*,4%,?,-7%,i
SMILES,HEK cytotox,hNpr1 antagonist,NIH3T3 tox,GPT2 inhibitor,Luciferase inh
Cc1noc(C)c1-c1cc(-c2cccc(N3CCOCC3)c2)cn2cncc12,?,-8%[70.6 µM],18µM*,-12%[88.5 µM],i
O=C(NCc1ccc(Cl)cc1)c1ccc2nnc(C3CC3)n2c1,?,·,?,i,·
CCc1nn(-c2ccccc2)c(Oc2cccc(C)c2)c1CCC(=O)N1CCOCC1,40µM*,-22%,?,5%,i
Cc1nc(CCC(=O)N2CCn3nc(C(=O)Nc4ccccc4)cc3C2)n[nH]1,-23%,-1%,-7%,-23%,28µM*
Cc1cccc2c1nc1n2[C@@H](CNC2CCOCC2)COC1,-6%[172 µM],-1%[70.6 µM],-12%[138 µM],-7%[88.5 µM],i
COCC(=O)NC1CCC12CCN(C(=O)Nc1ccc3c(c1)OCCO3)CC2 (stereo not given),-23%,-10%,?,0%,45µM*
COc1ccc(C(=O)N[C@H]2C[C@@H](c3nc(-c4cncnc4)no3)N(C)C2)cc1,-4%[172 µM],3%[70.6 µM],-12%[138 µM],i,?
COc1ccccc1N1CCN([C@H]2[C@@H]3OC[C@@H](O3)[C@@H](NC(=O)Nc3ccccc3)[C@@H]2O)CC1,-27%,2%,-14%,-10%,i
COCCCNC(=O)c1cnc2n[nH]c(-c3ccccc3)c2n1,100µM*,-6%[70.6 µM],?,?,i
COc1ccc(-c2cc(N3CCCN(C(=O)c4ccc(C)c(C)c4)CC3)n[nH]2)cc1,45µM*,0%,?,?,i
Cc1noc([C@H]2CCN(Cc3cc(F)ccc3F)C[C@H]2NC(=O)C2CC2)n1,-2%,2%,4%,4%,i
Cn1ncc2c(C(=O)NCCc3ccc(Cl)cc3)cc(-c3cccnc3)nc21,32µM*,·,?,i,·
CC1(c2ccccc2)N(Cc2ccccc2)C(=O)OC12CCN(C(=O)c1cccc(O)c1)CC2 (stereo not given),79µM*,-5%,?,3%,i
COc1ccc(CN2CC[C@H](c3nc4c(C(N)=O)cccc4[nH]3)C2)cc1,?,-12%[70.6 µM],?,-25%[88.5 µM],i
COc1cccc(-c2cc3c(=O)n(CCNC(=O)c4c(F)cccc4F)ccn3n2)c1,1%,-13%,-23%,i,7.9µM*
CN1CCN(Cc2ccc(Nc3cnc4ccc(-n5ccnc5)nn34)cc2)CC1,50µM*,-1%[70.6 µM],?,i,?

# Screening results (PubChem)
